For 31 molecules, binding signal results are on record in paper PMC9911399, “Two distinct binding modes provide the RNA-binding protein RbFox with extraordinary sequence specificity”.

Substitutions are numbered along the chain they refer to; changes in the protein carry UniProt numbers. The full ranking holds about 16,000 sequences; the median of “ka relative to ugcaugu” is about 0.096, and the highest 2% start at about 0.35. What follows is part of a selection rich in the highest values, with near analogues and random picks from the rest.

T1: RBFOX1 RRM RbFoxmut (Fox-RRM*) (Homo sapiens, UniProt Q9NWB1 109-208, R118D;E147R;N151S;E152T)
T1 sequence: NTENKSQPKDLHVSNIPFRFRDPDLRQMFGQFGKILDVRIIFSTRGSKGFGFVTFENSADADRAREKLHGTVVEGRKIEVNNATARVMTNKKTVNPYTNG

B1: GCCACUG (DNA:RNA)
RNA: GGGAGACCGGAAUUCAGAUUGUCCGCCACUGUUAAAUCCCGUCGUAGCCACCA
DNA 1: CAATCTGAATTCCGGTCTCCC
DNA 2: TGGTGGCTACGACGGGATT
B2: AAGCCCU (DNA:RNA)
RNA: B1 RNA with G25A, C26A, C27G, A28C, U30C, G31U
DNA 1: CAATCTGAATTCCGGTCTCCC
DNA 2: TGGTGGCTACGACGGGATT
B3: CGAACAU (DNA:RNA)
RNA: B1 RNA with G25C, C26G, C27A, U30A, G31U
DNA 1: CAATCTGAATTCCGGTCTCCC
DNA 2: TGGTGGCTACGACGGGATT
B4: GCCGAGU (DNA:RNA)
RNA: B1 RNA with A28G, C29A, U30G, G31U
DNA 1: CAATCTGAATTCCGGTCTCCC
DNA 2: TGGTGGCTACGACGGGATT
B5: CUUGAUA (DNA:RNA)
RNA: B1 RNA with G25C, C26U, C27U, A28G, C29A, G31A
DNA 1: CAATCTGAATTCCGGTCTCCC
DNA 2: TGGTGGCTACGACGGGATT
B6: AGCGCUC (DNA:RNA)
RNA: B1 RNA with G25A, C26G, A28G, G31C
DNA 1: CAATCTGAATTCCGGTCTCCC
DNA 2: TGGTGGCTACGACGGGATT
B7: ACCCAAG (DNA:RNA)
RNA: B1 RNA with G25A, A28C, C29A, U30A
DNA 1: CAATCTGAATTCCGGTCTCCC
DNA 2: TGGTGGCTACGACGGGATT
B8: GUGAAUU (DNA:RNA)
RNA: B1 RNA with C26U, C27G, C29A, G31U
DNA 1: CAATCTGAATTCCGGTCTCCC
DNA 2: TGGTGGCTACGACGGGATT
B9: GUGUGAA (DNA:RNA)
RNA: B1 RNA with C26U, C27G, A28U, C29G, U30A, G31A
DNA 1: CAATCTGAATTCCGGTCTCCC
DNA 2: TGGTGGCTACGACGGGATT
B10: GUGAAUG (DNA:RNA)
RNA: B1 RNA with C26U, C27G, C29A
DNA 1: CAATCTGAATTCCGGTCTCCC
DNA 2: TGGTGGCTACGACGGGATT
B11: AAAUCUU (DNA:RNA)
RNA: B1 RNA with G25A, C26A, C27A, A28U, G31U
DNA 1: CAATCTGAATTCCGGTCTCCC
DNA 2: TGGTGGCTACGACGGGATT
B12: UGAGAAU (DNA:RNA)
RNA: GGGAGACCGGAAUUCAGAUUGUCCUGAGAAUUUAAAUCCCGUCGUAGCCACCA
DNA 1: CAATCTGAATTCCGGTCTCCC
DNA 2: TGGTGGCTACGACGGGATT
B13: GCUUAUG (DNA:RNA)
RNA: B1 RNA with C27U, A28U, C29A
DNA 1: CAATCTGAATTCCGGTCTCCC
DNA 2: TGGTGGCTACGACGGGATT
B14: CCUACGU (DNA:RNA)
RNA: B1 RNA with G25C, C27U, U30G, G31U
DNA 1: CAATCTGAATTCCGGTCTCCC
DNA 2: TGGTGGCTACGACGGGATT
B15: CACCCGC (DNA:RNA)
RNA: B1 RNA with G25C, C26A, A28C, U30G, G31C
DNA 1: CAATCTGAATTCCGGTCTCCC
DNA 2: TGGTGGCTACGACGGGATT
B16: UACUGGU (DNA:RNA)
RNA: B12 RNA with G26A, A27C, G28U, A29G, A30G
DNA 1: CAATCTGAATTCCGGTCTCCC
DNA 2: TGGTGGCTACGACGGGATT
B17: UGGAUCG (DNA:RNA)
RNA: B1 RNA with G25U, C26G, C27G, C29U, U30C
DNA 1: CAATCTGAATTCCGGTCTCCC
DNA 2: TGGTGGCTACGACGGGATT
B18: UGGAUGG (DNA:RNA)
RNA: B1 RNA with G25U, C26G, C27G, C29U, U30G
DNA 1: CAATCTGAATTCCGGTCTCCC
DNA 2: TGGTGGCTACGACGGGATT
B19: CGGAGUG (DNA:RNA)
RNA: B1 RNA with G25C, C26G, C27G, C29G
DNA 1: CAATCTGAATTCCGGTCTCCC
DNA 2: TGGTGGCTACGACGGGATT
B20: GGAUCCG (DNA:RNA)
RNA: B1 RNA with C26G, C27A, A28U, U30C
DNA 1: CAATCTGAATTCCGGTCTCCC
DNA 2: TGGTGGCTACGACGGGATT
B21: UGGAUGC (DNA:RNA)
RNA: B12 RNA with A27G, G28A, A29U, A30G, U31C
DNA 1: CAATCTGAATTCCGGTCTCCC
DNA 2: TGGTGGCTACGACGGGATT
B22: UGGAGAC (DNA:RNA)
RNA: B12 RNA with A27G, G28A, A29G, U31C
DNA 1: CAATCTGAATTCCGGTCTCCC
DNA 2: TGGTGGCTACGACGGGATT
B23: CGGAUGC (DNA:RNA)
RNA: B1 RNA with G25C, C26G, C27G, C29U, U30G, G31C
DNA 1: CAATCTGAATTCCGGTCTCCC
DNA 2: TGGTGGCTACGACGGGATT
B24: UGGACUG (DNA:RNA)
RNA: B1 RNA with G25U, C26G, C27G
DNA 1: CAATCTGAATTCCGGTCTCCC
DNA 2: TGGTGGCTACGACGGGATT
B25: CGGACUG (DNA:RNA)
RNA: B1 RNA with G25C, C26G, C27G
DNA 1: CAATCTGAATTCCGGTCTCCC
DNA 2: TGGTGGCTACGACGGGATT
B26: UGGAUCC (DNA:RNA)
RNA: B12 RNA with A27G, G28A, A29U, A30C, U31C
DNA 1: CAATCTGAATTCCGGTCTCCC
DNA 2: TGGTGGCTACGACGGGATT
B27: UGGAGUG (DNA:RNA)
RNA: B1 RNA with G25U, C26G, C27G, C29G
DNA 1: CAATCTGAATTCCGGTCTCCC
DNA 2: TGGTGGCTACGACGGGATT
B28: UGGAGAG (DNA:RNA)
RNA: B12 RNA with A27G, G28A, A29G, U31G
DNA 1: CAATCTGAATTCCGGTCTCCC
DNA 2: TGGTGGCTACGACGGGATT
B29: UAAGGAG (DNA:RNA)
RNA: B12 RNA with G26A, A29G, U31G
DNA 1: CAATCTGAATTCCGGTCTCCC
DNA 2: TGGTGGCTACGACGGGATT
B30: AGUAGGG (DNA:RNA)
RNA: B1 RNA with G25A, C26G, C27U, C29G, U30G
DNA 1: CAATCTGAATTCCGGTCTCCC
DNA 2: TGGTGGCTACGACGGGATT
B31: CAAGUGG (DNA:RNA)
RNA: B12 RNA with U25C, G26A, A29U, A30G, U31G
DNA 1: CAATCTGAATTCCGGTCTCCC
DNA 2: TGGTGGCTACGACGGGATT

The test deals with T1, RBFOX1 RRM RbFoxmut (Fox-RRM*). The test can be described thus: EMSA; HiTS-Eq, 1 nM pool, 10 min; buffer printed only for the single-RNA assays: 10 mM Tris pH 7.5, 150 mM NaCl, 3.4 mM EDTA, 0.001% NP-40, 30 C. The settings on record: tags: His6 N-terminal (pET28a); label: 5' 32P. Summed up: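 Purified RbFox RRM, wild type or mutant, was incubated for 10 min in 50 µL with 1 nM of a 5′-radiolabelled RNA pool carrying 7 randomized nucleotides, whose flanks were annealed to DNA oligonucleotides, over a series of increasing protein concentrations. Unbound RNA was resolved on 8% native PAGE, cut out, reverse-transcribed, barcoded by PCR and sequenced on an Illumina HiSeq 2500. Relative association constants were derived from changes in read counts for each RNA species versus the control reaction and normalised to the cognate motif.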
On to B1, for which the binding signal is 0.101 KA relative to UGCAUGU.

As for B2, the binding signal was 0.0868 KA relative to UGCAUGU.

B3: the binding signal is 0.0626 KA relative to UGCAUGU.

B4: the binding signal was 0.123 KA relative to UGCAUGU.

Turning to B5, the binding signal is 0.134 KA relative to UGCAUGU.

For B6, the binding signal was 0.0471 KA relative to UGCAUGU.

As for B7, the binding signal was 0.0886 KA relative to UGCAUGU.

For the molecule B8, the binding signal is 0.118 KA relative to UGCAUGU.

As for B9, the binding signal is 0.132 KA relative to UGCAUGU.

With B10, the binding signal was 1.45 KA relative to UGCAUGU.

Turning to B11, the binding signal was 0.0581 KA relative to UGCAUGU.

On to B12, for which the binding signal is 0.092 KA relative to UGCAUGU.

As to B13, the binding signal is 0.142 KA relative to UGCAUGU.

For the molecule B14, the binding signal was 0.146 KA relative to UGCAUGU.

B15: the binding signal was 0.0852 KA relative to UGCAUGU.

On to B16, for which the binding signal is 0.103 KA relative to UGCAUGU.

For the molecule B17, the binding signal was 0.597 KA relative to UGCAUGU.

For B18, the binding signal is 0.332 KA relative to UGCAUGU.

With B19, the binding signal was 0.198 KA relative to UGCAUGU.

In the case of B20, the binding signal is 0.153 KA relative to UGCAUGU.

As for B21, the binding signal is 0.438 KA relative to UGCAUGU.

For the molecule B22, the binding signal is 0.0876 KA relative to UGCAUGU.

Take B23: the binding signal was 0.189 KA relative to UGCAUGU.

As to B24, the binding signal is 0.418 KA relative to UGCAUGU.

Turning to B25, the binding signal was 0.353 KA relative to UGCAUGU.

As to B26, the binding signal is 0.211 KA relative to UGCAUGU.

As for B27, the binding signal is 0.45 KA relative to UGCAUGU.

Regarding B28, the binding signal is 0.108 KA relative to UGCAUGU.

On to B29, for which the binding signal was 0.11 KA relative to UGCAUGU.

As to B30, the binding signal was 0.0759 KA relative to UGCAUGU.

As for B31, the binding signal was 0.0554 KA relative to UGCAUGU.
